# According to PubChem BioAssay (EPA / NIEHS):
# “And” between values parts separate entries of the source, which are not always exact repeats. Equal values may be shown once. Results filed as inconclusive are left out. Some compounds were tested as several samples or in several runs, with calls that do not always agree. The source made the active and inactive calls. Rule for the calls: active = hit-call score of the fitted dose curve at least 0.9, where 1 is the maximum; inconclusive = response in the unintended direction; inactive = score below 0.9.
# Target: Peroxisome proliferator-activated receptor gamma (Homo sapiens) (UniProt P37231)
# Test: ATG_hPPARg_XSP2: Attagene TRANS-FACTORIAL Multi-Species (XSP2) HepG2 Assay for human Peroxisome Proliferator-activated Receptor gamma (PPARg) (AID 2283829);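 note: actives raise reporter mRNA above DMSO so AC50 reflects PPARg activation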
# Experimental: ATG_XSP2_multi-species_TRANS is a cell-based, multiplexed assay created by modifying the existing Attagene TRANS-FACTORIAL system to include a panel of nuclear receptors from some or all the following species: human (Homo sapiens), mouse (Mus musculus), frog (Xenopus laevis), zebrafish (Danio rerio), chicken (Gallus gallus), and turtle (Chrysemys picta). The ECOTOX-FACTORIAL format uses HepG2, a human liver cell line, with measurements taken at 24 hours after chemical dosing in a 24-well plate. Xsp2 included 3 nM 6-alpha-fluorotestosterone and 1.5 nM norgestrel to stimulate the androgen receptor.ATG_hPPARg_XSP2 is one of 29 assay components measured or calculated from the ATG_XSP2_multi-species_TRANS assay. It is designed to make measurements of mRNA induction, a form of inducible reporter, as detected with fluorescence intensity signals by Reverse transcription polymerase chain reaction (RT-PCR) and Capillary electrophoresis technology.The assay endpoint ATG_hPPARg_XSP2 was analyzed in the positive analysis fitting direction relative to DMSO as the negative control and baseline of activity. Using a type of inducible reporter, measures of mRNA for gain-of-signal activity can be used to understand the reporter gene at the transcription factor-level as they relate to the gene PPARg. Furthermore, this assay endpoint can be referred to as a primary readout, because this assay has produced multiple assay endpoints where this one serves a reporter gene function. To generalize the intended target to other relatable targets, this assay endpoint is annotated to the nuclear receptor intended target family, where the subfamily is non-steroidal.
# Human liver HepG2 cells are transiently transfected with multiple reporter transcription units (MRTUs) in 6-well plates using FuGene 6 reagent (Roche; 3 ml FuGene/1 mg DNA). The MRTU constructs are regulated by a cis-regulating element (promoter). […] A major difference between the CIS and TRANS system is that in CIS activities of endogenous TFs are measured, whereas the TRANS assay evaluates changes in activities of exogenous, chimeric NR-Gal4 proteins. […] At the end of 24 hour incubation, total RNA was isolated using TriZol reagent (Invitrogen). The isolated RNA is then reverse-transcribed using oligo(dT) primer and Mo-MLV reverse transcriptase (Invitrogen) with DNAse I (Ambion) treatment for 30 min. The one-tenth of the produced cDNA was amplified by PCR using Taq DNA polymerase (Invitrogen) and two reporter sequence-specific primers. The PCR products were fluorescently labeled by primer extension with 6-arboxyfluorescein (6-FAM) 5'-labeled reporter sequence-specific primer (2 min at 95 C, 20 s at 68 C and 10 min at 72 C) and these products were digested with 5U of HpaI (New England Biolabs) for 2h at 37 C. The fragments were purified using Qiaquick PCR columns (Qiagen), analyzed on an ABI 3130xL genetic analyzer (Applied Biosystems) with peak positions identified by using a set of X-rhodamine (ROX)-labeled MapMarker1000 molecular weight standards (BioVentures). The raw capillary electrophoresis data was processed using Attagraph software (Attagene).
# Peroxisome proliferator-activated receptor gamma (Homo sapiens), sequence (P37231 whole entry, looked up): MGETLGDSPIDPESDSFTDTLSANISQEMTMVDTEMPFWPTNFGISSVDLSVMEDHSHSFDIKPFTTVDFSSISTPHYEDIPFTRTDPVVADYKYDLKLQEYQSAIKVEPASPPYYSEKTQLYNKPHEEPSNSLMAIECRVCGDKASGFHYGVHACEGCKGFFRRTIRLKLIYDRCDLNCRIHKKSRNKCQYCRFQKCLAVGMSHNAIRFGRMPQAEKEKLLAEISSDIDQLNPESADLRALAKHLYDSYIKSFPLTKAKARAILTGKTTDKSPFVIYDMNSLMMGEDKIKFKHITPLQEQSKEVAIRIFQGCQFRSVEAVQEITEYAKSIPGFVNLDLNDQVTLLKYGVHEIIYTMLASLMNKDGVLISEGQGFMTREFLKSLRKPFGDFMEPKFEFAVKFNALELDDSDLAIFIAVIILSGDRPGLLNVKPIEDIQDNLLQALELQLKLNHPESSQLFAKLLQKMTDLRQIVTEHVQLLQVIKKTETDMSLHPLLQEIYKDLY
SMILES,outcome,AC50
C[C@]12CCC(=O)C=C1CC[C@@H]1[C@@H]2CC[C@]2(C)C(=O)CC[C@@H]12,inactive,–
ClC(Cl)=C(c1ccc(Cl)cc1)c1ccc(Cl)cc1,inactive,–
Clc1ccc(C(c2ccccc2Cl)C(Cl)(Cl)Cl)cc1 (configuration not stated),inactive,–
C[C@]12CCC(=O)C=C1CC[C@@H]1[C@@H]2CC[C@@]2(C)[C@H]1CC[C@]2(C)O,inactive,–
Cc1cc(-c2ccc(N)c(C)c2)ccc1N,–,16.2 µM (active) and 72.1 µM (active) and 100 µM (active)
CC(c1ccc(O)cc1)(c1ccc(O)cc1)c1ccc(O)cc1,inactive,–
c1cc2ccc3cccc4ccc(c1)c2c34,inactive,140 µM (active)
CC(C)(c1ccccc1)c1ccc(O)cc1,inactive,–
CCC(=O)O[C@H]1CC[C@H]2[C@@H]3CCC4=CC(=O)CC[C@]4(C)[C@H]3CC[C@]12C,inactive,–
Oc1ccc(C(c2ccc(O)cc2)(C(F)(F)F)C(F)(F)F)cc1,inactive,–
CCOC(=O)C(O)(c1ccc(Cl)cc1)c1ccc(Cl)cc1,–,17.4 µM (active) and 31.3 µM (active)
